Assay results as given in the supplement of paper PMC7335073.
Over roughly 4,100 sequences, “relative CpG methylation activity (normalised to average over all NNNCGNNN flanks)” has its median near 0.94; the highest 2% begin near 1.9. Many of the other results were omitted from the sample, so the highest values are more common in it than they were.

Each sequence was assayed against DNMT3B catalytic domain (mouse) (UniProt O88509) (assay: relative CpG methylation activity (normalised to average over all NNNCGNNN flanks) (relative (1 = mean)); higher = more methylation of the central CpG). Conditions: system: in vitro, murine catalytic domain; CpG state: hemimethylated substrate pool; residues: 558-859.
Chain of DNMT3B catalytic domain (mouse) (O88509 558-859): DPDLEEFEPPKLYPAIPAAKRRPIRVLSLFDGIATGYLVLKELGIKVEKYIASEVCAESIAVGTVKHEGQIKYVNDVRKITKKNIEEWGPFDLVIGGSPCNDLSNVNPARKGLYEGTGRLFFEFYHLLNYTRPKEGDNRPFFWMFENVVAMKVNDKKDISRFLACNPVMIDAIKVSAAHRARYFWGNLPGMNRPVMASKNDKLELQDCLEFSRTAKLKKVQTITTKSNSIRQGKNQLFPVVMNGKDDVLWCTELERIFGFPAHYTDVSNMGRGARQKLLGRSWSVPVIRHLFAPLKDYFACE
Experimental: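 Deep enzymology: a pool of dsDNA substrates with a central CpG flanked by 10 random nucleotides on each side was methylated by the murine DNMT3A or DNMT3B catalytic domain (0.8 mM SAM, 37 °C, 60 min). Methylation was then read out by hairpin ligation, bisulfite conversion and NGS. Values are the average methylation of each NNNCGNNN context (±3 flanks; the outer flanks are random and averaged over), normalised to the overall mean, so 1 = average activity.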

Sequence	relative CpG methylation activity
ACACGCTG	1.11
AAACGGCG	1.68
TTCCGAGA	1.6
CATCGGCA	1.83
ATTCGAGG	1.29
CTTCGGCG	1.67
CTTCGGGC	2.18
CGGCGCTA	0.358
CTGCGCTG	0.95
CCTCGGTT	1.13
CCCCGGCG	1.95
CAGCGCTG	0.635
CCCCGGCT	2.05
GCCCGACG	1.16
TTACGAGG	1.8
ATACGGGC	1.93
GCACGAGC	1.79
CAACGCGA	0.965
TTACGATA	1.94
ATACGGCT	1.89
AGGCGTGC	0.175
ATACGGAG	1.21
CTACGGTT	1.76
CTACGGAA	1.68
TCTCGAGT	1.45

Sequence	relative CpG methylation activity
TCTCGGTT	0.917
CGACGTAA	0.604
TTACGAGC	2.09
GTTCGTGA	0.411
CACCGGCC	1.34
GTTCGGCT	1.75
TCACGAGA	1.96
GTACGGGG	1.6
TTACGGCA	2.04
ATTCGCGC	0.947
GGCCGACT	0.91
CTGCGTCA	0.944
AAACGAAA	1.58
CAACGAGT	1.47
AGTCGATC	1.7
CCTCGGCC	1.66
CATCGCGG	0.514
TTACGGGG	2
TTACGGCG	2.25
TATCGAGG	1.5
TACCGCTA	0.483
TCCCGAGG	1.3
TTCCGAGG	1.42
GTACGGAG	1.39
ATACGGGG	1.61

Sequence	relative CpG methylation activity
CATCGGCT	1.78
AAACGGCA	1.91
ATACGGCA	2.11
TGACGGAT	0.829
GAACGGCC	1.81
ATCCGCCG	0.929
TAACGATA	1.81
ACTCGGCT	1.95
TTTCGGCA	1.69
TTACGTCT	1.64
CTACGATG	1.83
TTCCGGCC	1.67
ATGCGGCT	1.55
GTACGGAC	1.51
CCACGGGA	1.42
TTCCGGTT	2.2
TCACGGCA	1.82
TACCGCTG	0.389
TTACGAAT	1.76
CAACGATG	1.43
CGCCGGTC	1.23
CATCGATC	1.81
TCACGGCT	1.83
GTACGGTG	1.48
CGTCGTGT	0.248

Sequence	relative CpG methylation activity
GTACGGGA	1.73
CCCCGGCC	1.77
TCTCGAGC	1.53
TCCCGTTA	0.532
TCTCGGCT	1.8
CTACGGGC	1.75
TTACGGAA	1.64
ATTCGTTC	0.876
TTACGGTA	2.02
CAACGAGA	1.94
TAGCGGTC	1.12
CAACGAGC	1.74
GGACGCGG	0.51
TCGCGGAC	0.818
TTCCGAAC	1.89
CGACGGCA	1.82
ATACGATT	1.74
CCACGGCA	1.74
TTACGAAC	1.96
GAACGGCA	1.84
GACCGGCT	1.19
ATCCGAGA	1.4
TCCCGAGC	2.01
